From PubChem
Compounds with a hit are over-represented: about 1.1% of the library has one in this group of screens.
FadD28 FP inh = M. tuberculosis FadD28 bisubstrate binding inhibition. FadD28 bisubstrate probe binding, fluorescence polarization. inhibition, % at 12.5 µM. hit rate 0.22% among 360,000. AID 588549; in the data active = inhibition above about 8.5%, passing the limit was not always enough
Mtb BioA inh = blocks M. tuberculosis BioA enzyme activity | purified M. tuberculosis BioA enzyme, plate reader | inhibition, % at 9.99 µM | hit rate 0.096% among 360,000 | AID 602481; in the data active = inhibition above about 40%
PrP UTR inh = inhibition of PrP 5' UTR reporter expression | cell-based PrP 5' UTR mRNA reporter, plate reader | inhibition, % (concentration not given with the values) | hit rate 0.35% among 340,000 | AID 488862; in the data active = inhibition above about 52%; note: 0 = median of the neutral control wells
TcdB GH inh = inhibitors of Clostridioides difficile toxin B glycohydrolase; P18177; TcdB glycohydrolase enzymatic assay, plate reader; inhibition, % at 9.99 µM; hit rate 0.24% among 350,000; in the data active = inhibition above about 10%
PfHsp40 rescue = restores yeast growth despite PfHsp40 toxicity | S. cerevisiae expressing PfHsp40, growth rescue, ATP luminescence | hit rate 0.68% among 340,000 | growth rescue, % at 12.5 µM; in the data active = growth rescue above about 28%, passing the limit was not always enough;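 note: yeast W303a lacking pdr1 and pdr3 grown in galactose medium; growth measured after three days at 30 °C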
Numbers without * were called inactive.

Cc1ccnc2c1ccc1c(C)ccnc12 was read as FadD28 FP inh 0.2, Mtb BioA inh -4.6, PrP UTR inh 54.5* and PfHsp40 rescue 81.5*.
`COc1ccccc1-c1cnc2c(c1)C(=O)N([C@H](C)CO)C[C@H](C)[C@H](CN(C)Cc1ccccc1)O2` gave Mtb BioA inh 1.0 and TcdB GH inh 0.7.
`COc1ccc(CN(C)C[C@@H]2OCCCC[C@H](C)Oc3ccc(NS(=O)(=O)c4c(C)noc4C)cc3C(=O)N([C@H](C)CO)C[C@H]2C)cc1` gave TcdB GH inh 0.5.
`CCS(=O)(=O)N1CC2(C1)[C@H](c1ccccc1)[C@H](CO)N2Cc1ccccn1` gave TcdB GH inh -0.6.
Screening Cc1onc(-c2ccccc2)c1C(=O)NC(=S)NNC(=O)c1ccccc1O returned FadD28 FP inh 0.1, PrP UTR inh 8.0, TcdB GH inh 0.4 and PfHsp40 rescue inconclusive.
Cc1ccc(S(=O)(=O)N(C)C[C@@H]2Oc3ccc(NS(C)(=O)=O)cc3C(=O)N([C@@H](C)CO)C[C@H]2C)cc1 was read as Mtb BioA inh -0.3 and TcdB GH inh 0.1.
`COc1cc(C(=O)Nc2ccc(Br)cc2C(=O)c2ccccc2)cc(OC)c1OC` gave FadD28 FP inh -0.8, PrP UTR inh -12.2 and PfHsp40 rescue 81.4*.
For COc1ccc(CN(C)C[C@H]2OCCCC[C@H](C)Oc3ccc(NC(=O)Cc4ccccc4)cc3C(=O)N([C@@H](C)CO)C[C@@H]2C)cc1 the results were Mtb BioA inh -0.5.
For S=c1[nH]nc(-c2ccco2)n1-c1ccc(Br)cc1 the results were FadD28 FP inh -2.0, Mtb BioA inh 1.3, PrP UTR inh -11.5, TcdB GH inh 0.3 and PfHsp40 rescue 42.7*.
`CCCCCC/C(C)=C1/SC(=S)NC1=O` gave FadD28 FP inh -8.5, Mtb BioA inh 5.7, PrP UTR inh -27.6 and PfHsp40 rescue 0.0.
`CCN(CC)S(=O)(=O)c1ccc(-c2nnc(SCc3nnc(-c4ccc(C)cc4)o3)o2)cc1` gave FadD28 FP inh -0.5, Mtb BioA inh -0.9, PrP UTR inh -47.7 and PfHsp40 rescue -0.4.
For O=C(NC1CCC1)[C@H]1[C@H](CO)[C@H]2Cn3c(ccc(-c4ccccc4)c3=O)[C@H]2N1Cc1ccccn1 the results were Mtb BioA inh 2.4 and TcdB GH inh 0.2.
Screening CCOc1ccc2nc(NC3=NC(C)(C)C=C(C)N3)nc(C)c2c1 returned FadD28 FP inh -0.5, Mtb BioA inh -3.1, PrP UTR inh -14.9 and PfHsp40 rescue 0.4.
Screening COc1ccc2c3c([nH]c2c1)[C@H](CO)N(S(C)(=O)=O)CC31CN(CC2CCOCC2)C1 returned TcdB GH inh -4.7.
`CN(C)CCNC(=O)c1onc(CSc2ccc(F)cc2)c1C(=O)NCCN(C)C` gave FadD28 FP inh 0.4, Mtb BioA inh -1.8, PrP UTR inh -33.0, TcdB GH inh -1.1 and PfHsp40 rescue 33.8*.
For COc1ccc(-c2cc(-c3ccccc3)n[nH]2)c(O)c1 the results were FadD28 FP inh -7.8, Mtb BioA inh 1.5, PrP UTR inh -62.5, TcdB GH inh 1.3 and PfHsp40 rescue 80.3*.
For NC(=O)Nc1ccc(Nc2ccccc2)cc1 the results were FadD28 FP inh -4.2, PrP UTR inh -10.1, TcdB GH inh 15.0* and PfHsp40 rescue 0.8.
Cn1nc(C(F)(F)F)c(/C=N/OC(=O)c2ccccc2Cl)c1SCc1ccc(Cl)cc1 was read as FadD28 FP inh 0.1, PrP UTR inh -19.8 and PfHsp40 rescue 51.6*.
`CC(=O)Nc1ccc(OCC(O)Cn2c3ccccc3c3ccccc32)c(C)c1` (centres undefined) gave FadD28 FP inh -3.6, Mtb BioA inh 1.1, PrP UTR inh -10.9 and PfHsp40 rescue 8.7.
For Cc1[nH]n(-c2ccccc2)c(=O)c1C(=O)c1ccc(Cl)cc1 the results were FadD28 FP inh -2.3, Mtb BioA inh 0.7, PrP UTR inh -7.9, TcdB GH inh -1.1 and PfHsp40 rescue 96.5*.
`CCNC(=O)C[C@H]1CC[C@H]2[C@@H](COc3ccc(NC(=O)Nc4cccc(F)c4)cc3C(=O)N2C)O1` gave Mtb BioA inh 9.0 and TcdB GH inh -0.8.
Screening COc1ccc(S(=O)(=O)Cc2ccc(C(=O)NCCc3ccc(S(N)(=O)=O)cc3)o2)cc1 returned FadD28 FP inh 0.3, Mtb BioA inh 2.7, PrP UTR inh 3.1, TcdB GH inh -5.8 and PfHsp40 rescue -0.8.
For Cc1nn(CCC(N)=S)c2nc(-c3cccs3)cc(C(F)(F)F)c12 the results were FadD28 FP inh -5.4, PrP UTR inh -18.6, TcdB GH inh -0.7 and PfHsp40 rescue 222.6*.
Screening O=C(O)COn1c(-c2ccc(Cl)cc2)nc2ccc(Cl)cc21 returned FadD28 FP inh -3.8, PrP UTR inh -33.3, TcdB GH inh 10.2* and PfHsp40 rescue -1.2.
`CC(C)N(Cc1ccccc1)C(=S)NCc1ccccc1` gave FadD28 FP inh -6.7, PrP UTR inh -17.0, TcdB GH inh -0.6 and PfHsp40 rescue 1.6.
`Cc1cccc(NC(=O)c2ccccc2O)c1C` gave FadD28 FP inh -2.3, PrP UTR inh -44.7, TcdB GH inh 1.0 and PfHsp40 rescue 57.1*.
For CC(C)CC#Cc1ccc2c(c1)O[C@@H](CN(C)Cc1ccc3c(c1)OCO3)[C@H](C)CN([C@@H](C)CO)S2(=O)=O the results were Mtb BioA inh -0.1 and TcdB GH inh 0.2.
Screening CCNC(=O)C[C@H]1CC[C@H]2[C@H](COc3ccc(NC(C)=O)cc3C(=O)N2C)O1 returned Mtb BioA inh -0.1 and TcdB GH inh 11.3*.
COc1ccc(S(=O)(=O)Nc2cccc3c2O[C@H](CN(C)Cc2ccc(Cl)c(Cl)c2)[C@@H](C)CN([C@@H](C)CO)C3=O)cc1 was read as Mtb BioA inh -0.1.
Screening CCC(C)Sc1ccc(-c2nc3ccccn3c2NCc2ccccc2)cc1OC (centres undefined) returned FadD28 FP inh 1.6, Mtb BioA inh 0.6, PrP UTR inh -3.0 and PfHsp40 rescue 88.9*.
`COc1cc(N=Nc2ccc3ccccc3c2)ccc1O` gave FadD28 FP inh -0.5, Mtb BioA inh 1.2, PrP UTR inh -90.9, TcdB GH inh -0.1 and PfHsp40 rescue 153.3*.
COc1cccc2c1C(=O)c1c(O)c3c(c(O)c1C2=O)CC(O)(C(C)=NO)CC3OC1CC(N)C(O)C(C)O1 (centres undefined) was read as FadD28 FP inh 63.3*, PrP UTR inh -6.1, TcdB GH inh -24.0 and PfHsp40 rescue -1.1.
For CSCC[C@H](N)C(=O)NC[C@H]1O[C@@H](n2cnc3c(N)ncnc32)[C@H](O)[C@@H]1O the results were FadD28 FP inh 0.3, Mtb BioA inh 0.3, PrP UTR inh 0.9, TcdB GH inh -0.6 and PfHsp40 rescue 38.5*.
Screening CN(C(=O)CSc1nc2ccccc2c(=O)n1-c1ccccc1F)C1CCS(=O)(=O)C1 (centres undefined) returned FadD28 FP inh -1.5, Mtb BioA inh 20.8, PrP UTR inh -5.8, TcdB GH inh 3.6 and PfHsp40 rescue 2.1.
For CCC(=O)NC(c1ccco1)c1cc(Cl)c2cccnc2c1OC (centres undefined) the results were FadD28 FP inh -2.3, Mtb BioA inh -1.1, PrP UTR inh -24.3, TcdB GH inh -0.6 and PfHsp40 rescue -0.6.
For CC12CCC(=O)C=C1CCC1C2CCC2(C)C(O)CCC12 (centres undefined) the results were FadD28 FP inh -2.7, Mtb BioA inh 0.4, PrP UTR inh -9.8, TcdB GH inh 1.6 and PfHsp40 rescue -0.8.
For NS(=O)(=O)c1ccc(CCNC(=O)c2ccc(CS(=O)(=O)c3ccc(Br)cc3)o2)cc1 the results were FadD28 FP inh -4.6, Mtb BioA inh 0.2, PrP UTR inh -17.8, TcdB GH inh 11.9* and PfHsp40 rescue -0.9.
